Compound activity (PubChem BioAssay)
Most compounds without a hit are left out; they make up all but 3.8% or so of the library.
Beta2AR agonist: human beta-2 adrenergic receptor agonism by FAP; P07550; Am2.2-beta2AR cells, FAP receptor internalization, flow cytometry; response, % (test concentration not listed); actives 0.43% (n = 340,000);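 active = response above a set limit, near 3 SD of response in nonfluorescent compounds, cut at about 42% in these data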
Target sequence (P07550 whole entry, looked up): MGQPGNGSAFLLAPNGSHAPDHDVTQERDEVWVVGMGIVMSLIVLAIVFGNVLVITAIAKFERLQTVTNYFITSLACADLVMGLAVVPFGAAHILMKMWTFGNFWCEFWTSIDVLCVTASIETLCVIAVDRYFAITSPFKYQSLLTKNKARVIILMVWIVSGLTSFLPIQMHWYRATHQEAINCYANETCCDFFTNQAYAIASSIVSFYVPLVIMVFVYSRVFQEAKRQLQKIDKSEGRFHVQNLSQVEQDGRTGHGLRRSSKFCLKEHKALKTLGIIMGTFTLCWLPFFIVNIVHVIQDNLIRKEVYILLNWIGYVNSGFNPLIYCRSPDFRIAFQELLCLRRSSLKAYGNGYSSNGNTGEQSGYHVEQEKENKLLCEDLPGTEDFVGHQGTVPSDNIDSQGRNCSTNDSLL
tim10-1 inh: tim10-1 yeast growth inhibition | S. cerevisiae tim10-1 ts strain growth, BacTiter-Glo, 24 h | inhibition, % at 20 µM | actives 2.2% (n = 330,000) | AID 463190;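 active = inhibition of at least 40%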;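 also: mutant grown at 25 °C; 0% = DMSO wells with yeast and 100% = wells holding no yeast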
tim23-1 inh: tim23-1 yeast growth inhibition | S. cerevisiae tim23-1 growth, BacTiter-Glo luminescence, 24 h | inhibition, % at 20 µM | AID 463212 | actives 1.3% (n = 330,000);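 active = growth inhibition of the mutant yeast at or above 50%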;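 also: temperature-sensitive mutant grown at 25 °C; plate controls were DMSO-treated mutant yeast for no effect and medium wells lacking yeast for full effect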
TIM10 inh: growth inhibitors of TIM10 yeast strain; S. cerevisiae TIM10 strain growth, BacTiter-Glo luminescence, 24 h; inhibition, % at 10 µM; actives 1.4% (n = 330,000); AID 463195;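 active = inhibition of 40% or more at the single tested concentration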;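 also: wild-type TIM10 isogenic control strain grown at permissive 25 °C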
PfHsp90 yeast 2: growth inhibition of yeast expressing Plasmodium Hsp90 | actives 0.32% (n = 310,000) | S. cerevisiae expressing PfHsp90, BacTiter-Glo ATP, 48 h; yeast lacking PDR1 and PDR3 efflux regulators | AID 504621 | inhibition, % at 9.4 µM;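 active = every replicate shows inhibition above about 80%, whatever the replicate mean, limit read from the data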;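 also: 0% = DMSO neutral controls and 100% = 20 µM radicicol positive controls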
tim10-1 conf: tim10-1 yeast growth inhibition, confirmed | actives 56% (n = 7,400) | S. cerevisiae tim10-1 ts strain growth, BacTiter-Glo, 24 h | inhibition, % at 20 µM | shares compounds with tim10-1 inh;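 active = inhibition of yeast growth at or above a set limit in either of two repeat tests at 20 µM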;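 also: tim10-1 mutant grown at permissive 25 °C to find synthetic lethal compounds; 0% = DMSO yeast wells and 100% = medium wells without yeast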
TIM10 conf: confirmation of TIM10 yeast growth inhibitors; S. cerevisiae tim10 strain growth, BacTiter-Glo luminescence, 24 h; inhibition, % at 10 µM; shares compounds with TIM10 inh; AID 463215; actives 63% (n = 4,600);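 active = inhibition of yeast growth at or above a set limit in either of two replicates at 10 µM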;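 also: this counterscreen used the strain with wild-type TIM10; 0% = yeast with DMSO and 100% = medium wells lacking yeast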
tim23-1 confirm: tim23-1 yeast growth inhibition, confirmed; shares compounds with tim23-1 inh; S. cerevisiae tim23-1 growth, BacTiter-Glo luminescence, 24 h; inhibition, % at 20 µM; actives 83% (n = 4,400); AID 463218;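 active = inhibition above about 39% in either of two replicate wells at 20 µM, limit read from the data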;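 also: temperature-sensitive tim23-1 mutant grown at 25 °C; 0% = DMSO wells with yeast and 100% = medium wells without yeast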
* = called active by the depositor; . = no result shown.

SMILES	Beta2AR agonist	tim10-1 inh	tim23-1 inh	TIM10 inh	PfHsp90 yeast 2	tim10-1 conf	TIM10 conf	tim23-1 confirm
CC1CN(c2nc3ccccc3nc2NS(=O)(=O)c2ccccc2)CC(C)O1 (stereo unspecified)	0	15	35	4	.	.	.	.
CCNc1sc(C(=O)c2cccs2)c(N)c1-c1nc2ccccc2s1	8	53*	72*	45*	-21	31	36*	-6
CC(Cc1cccs1)NC(=O)Nc1ccc(Cl)cc1 (stereo unspecified)	3	36	25	13	6	.	.	.
N/C(=N\OC(=O)CCc1ccccc1)c1cccc(Br)c1	-2	70*	81*	63*	14	64*	60*	76*
COc1ccc(C(=O)Oc2ccc(F)cc2C(=O)/C=C/c2ccc(OC)c(OC)c2)cc1	5	24	39	27	-4	.	.	.
N/C(=N\OC(=O)c1cccc(F)c1)c1ccccc1	-19	55*	68*	61*	.	56*	62*	66*
O=C(Nc1scc(-c2ccc(Br)cc2)c1C(=O)O)c1ccccc1F	-1	74*	88*	74*	19	82*	91*	89*
NC(=O)c1ccc(NC(=O)COC(=O)CC2Sc3ccccc3NC2=O)cc1 (stereo unspecified)	24	-4	5	12	-9	.	.	.
O=C(NCCO)c1ccc(Oc2ccc(C(F)(F)F)cc2[N+](=O)[O-])cc1	-7	0	5	0	-8	.	.	.
CCOC(=O)c1ccc(S(=O)(=O)N2CCN(C(=O)C3CSC4(C)CCC(=O)N34)CC2)cc1 (stereo unspecified)	2	-5	10	9	-10	.	.	.
O=C1CN(S(=O)(=O)c2cccc(C(=O)O)c2)c2ccccc2N1	0	10	4	-14	-11	.	.	.
Cc1ccc(S(=O)(=O)N2CCN(C(=O)COC(=O)/C=C/c3cccc([N+](=O)[O-])c3)CC2)c(C)c1	21	.	.	.	-13	.	.	.
Cc1ccc2ccccc2[n+]1CCCS(=O)(=O)[O-]	-1	1	7	-10	12	.	.	.
O=C(N/N=C/c1c[nH]c2ccccc12)c1cccc(Cl)c1	4	-5	14	7	18	.	.	.
Cc1cc(C)n(C(C[N+](=O)[O-])c2ccc(Cl)cc2)n1 (stereo unspecified)	12	42*	76*	77*	7	54*	68*	30
COc1cc(/C=C2\N=C(c3c(-c4ccccc4)noc3C)OC2=O)ccc1OC(C)=O	5	35	29	39	-23	.	.	.
O=C(CS(=O)c1ccc(C(F)(F)F)cc1[N+](=O)[O-])Oc1ccc(Cl)cc1 (stereo unspecified)	12	47*	70*	55*	-7	47*	36*	67*
COC(=O)C1(Cc2cc(-c3ccc(Cl)cc3)no2)CCN(C(=O)OC(C)(C)C)CC1	-5	54*	28	44*	27	45*	40*	.
COC(=O)C(C)N(C(=O)c1cccc(Cl)c1)c1c(C)cccc1C (stereo unspecified)	1	35	35	30	4	.	.	.
O=C(Nc1cccc(Cl)c1)c1cc(N=Nc2ccc([N+](=O)[O-])cc2Cl)ccc1O	36	70*	71*	40	41	60*	.	78*
CC(C)N1C(=O)C(Cc2nc3ccccc3c(=O)n2-c2ccccc2)c2ccccc21 (stereo unspecified)	-4	15	45	39	-7	.	.	.
N/C(Cc1ccc([N+](=O)[O-])cc1)=N\OC(=O)c1ccc(Br)o1	22	85*	60*	64*	4	81*	11	44*
CCSC1=NCCN1C(=O)Cc1ccc(-c2ccccc2)cc1	7	77*	67*	76*	.	76*	74*	36
CC(C)(C)OC(=O)C(C1NC(C(=O)O)C(C)(C)S1)N1C(=O)c2ccccc2C1=O (stereo unspecified)	-1	.	.	.	2	.	.	.
CCC(=O)Nc1cccc(-c2csc(-c3ccccc3)n2)c1	-4	40*	55*	52*	6	35*	-5	60*
SMILES	Beta2AR agonist	tim10-1 inh	tim23-1 inh	TIM10 inh	PfHsp90 yeast 2	tim10-1 conf	TIM10 conf	tim23-1 confirm
COc1ccccc1-c1nc2s/c(=C\c3cccs3)c(=O)n2n1	0	64*	78*	57*	-14	29	-18	76*
O=C(NCCOC12CC3CC(CC(C3)C1)C2)c1cccc(Br)c1	-12	42*	53*	44*	-17	33*	46*	46*
Cc1cccc(N2CCN(S(=O)(=O)c3ccc4c(c3)NC(=O)C(C)S4)CC2)c1C (stereo unspecified)	-3	50*	55*	10	-52	21	.	34
O=C1C=C(c2ccc(F)nc2)C[C@@H](c2ccc3c(c2)OCO3)C1	-5	-11	-23	-2	9	.	.	.
S=C(NCc1ccco1)Nc1ccc(Oc2ccc(Cl)cc2)cc1	-1	46*	63*	38	14	60*	.	76*
Cc1cc(C)c2c(CCl)cc(=O)oc2c1	44*	49*	62*	42*	.	40*	40*	53*
CC1(C)COC(c2cc([N+](=O)[O-])ccc2Cl)=N1	17	-3	9	-31	27	.	.	.
Cc1cc(C)n(CC(O)Cn2c3ccccc3c3ccccc32)c(=O)n1 (stereo unspecified)	-4	0	3	19	-39	.	.	.
COc1ccc(OCc2cc(/C=N\NC(=O)c3ccccc3)ccc2OC)cc1	2	49*	52*	34	-5	31	.	45*
CC1CC=C(O)C12OCC(C)(C)CO2 (stereo unspecified)	4	.	.	.	.	.	.	.
CC1(C)CC(=O)C2=C(C1)NC1=C(C(=O)c3ccccc31)C2c1ccc(Cl)cc1 (stereo unspecified)	0	50*	52*	40*	-36	36*	22	46*
Cc1cc(C)nc(NC(=O)/C=C/c2ccccc2Cl)n1	-7	28	22	15	.	.	.	.
Cc1ccc(-n2nnnc2-c2cccc(C)c2)cc1	-2	25	3	23	-13	.	.	.
O=C1NC(=O)C(c2ccccc2)(c2ccc(Cl)cc2Cl)N1 (stereo unspecified)	-3	.	.	.	-1	.	.	.
CCc1nc(SCc2cc(=O)[nH]c3ccccc23)c2c(C)c(C)sc2n1	5	.	.	.	-28	.	.	.
O=S(=O)(c1ccc(Br)c2ccccc12)N1CCCC1	6	7	32	0	-8	.	.	.
O=C(Nc1nc(-c2ccccc2)cs1)c1cccs1	1	34	53*	44*	6	.	5	55*
Cc1ccc(NC(=O)C2=C(C(=O)O)CCCC2)cc1Br	-5	-16	-5	-9	-16	.	.	.
C=CCn1c(O)c(/C=C2\C=NN=C2c2ccccc2)sc1=S	7	43*	51*	25	-19	35*	.	51*
Oc1ccc2ccccc2c1C1Nc2cccc3cccc(c23)N1	8	57*	50*	50*	-9	58*	44*	69*
